# Records with an inconclusive call do not appear. The source made the active and inactive calls. Calls follow the shape of the dose curve; as a rule, active = well fitted cell-killing curve with a large enough effect; inconclusive = small, poorly fitted or top-dose-only effect, or effect the other way; inactive = no such curve, though single readings can be large or run the other way.
# What was measured:
# [1] = Quantitative High-Throughput drug screen in 47 multiple myeloma cell lines against the NCATS MIPE library collection: XG6_PLB cell viability assay (AID 1919865); conditions: XG6 myeloma viability, CellTiter-Glo ATP luminescence, 48 h; series mostly up to 45.8 µM; also: nearly all actives have a fitted effect of over 40% in size
# Procedure, shortened: (§1)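 Cells were exposed to library compounds for 48 hours, after which ATP was measured by CellTiter-Glo. Signal was taken as median relative luminescence units.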
# [2] = Quantitative High-Throughput drug screen in 47 multiple myeloma cell lines against the NCATS MIPE library collection: XG1_PLB cell viability assay (AID 1919866); conditions: CellTiter-Glo ATP, 48 h; series mostly up to 45.8 µM; also: nearly all actives have a fitted effect of over 35% in size
# Procedure, shortened: as §1
# [3] = Quantitative High-Throughput drug screen in 47 multiple myeloma cell lines against the NCATS MIPE library collection: VP6_DJ cell viability assay (AID 1919867); conditions: ATP luminescence, 48 h; series mostly up to 45.8 µM; also: nearly all actives have a fitted effect of over 40% in size
# Procedure, shortened: as §1
# [4] = Quantitative High-Throughput drug screen in 47 multiple myeloma cell lines against the NCATS MIPE library collection: UTMC2_PLB cell viability assay (AID 1919868); conditions: CellTiter-Glo ATP luminescence, 48 h; viability (% of DMSO control): at 45.8 µM (top of the series); also: nearly all actives have a fitted effect of over 55% in size
# Procedure, shortened: as §1
# [5] = Quantitative High-Throughput drug screen in 47 multiple myeloma cell lines against the NCATS MIPE library collection: PE2_PLB cell viability assay (AID 1919869); conditions: PE2_PLB myeloma cells viability, ATP luminescence, 48 h; series mostly up to 45.8 µM; also: nearly all actives have a fitted effect of over 35% in size
# Procedure, shortened: as §1
# [6] = Quantitative High-Throughput drug screen in 47 multiple myeloma cell lines against the NCATS MIPE library collection: PCM6_Riken cell viability assay (AID 1919870); conditions: CellTiter-Glo ATP, 48 h; series mostly up to 45.8 µM; also: nearly all actives have a fitted effect of over 30% in size
# Procedure, shortened: as §1
# [7] = Quantitative High-Throughput drug screen in 47 multiple myeloma cell lines against the NCATS MIPE library collection: RPMI8226_ATCC cell viability assay (AID 1919871); conditions: RPMI8226 myeloma viability, CellTiter-Glo ATP luminescence, 48 h; series mostly up to 45.8 µM; also: nearly all actives have a fitted effect of over 30% in size
# Procedure, shortened: as §1
# [8] = Quantitative High-Throughput drug screen in 47 multiple myeloma cell lines against the NCATS MIPE library collection: OPM2_DSMZ cell viability assay (AID 1919872); conditions: OPM2 myeloma viability, CellTiter-Glo ATP luminescence, 48 h; series mostly up to 45.8 µM; also: nearly all actives have a fitted effect of over 30% in size
# Procedure, shortened: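 Viability readout: CellTiter-Glo luminescence following 5 min room-temperature incubation with reagent. Prior exposure: 48 h, 37C, humidified 5% CO2, 500 cells per well.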
# [9] = Quantitative High-Throughput drug screen in 47 multiple myeloma cell lines against the NCATS MIPE library collection: KMS11_JCRBsus cell viability assay (AID 1919873); conditions: KMS11 myeloma viability, CellTiter-Glo ATP luminescence, 48 h; series mostly up to 45.8 µM; also: nearly all actives have a fitted effect of over 50% in size
# Procedure, shortened: as §1
# [10] = Quantitative High-Throughput drug screen in 47 multiple myeloma cell lines against the NCATS MIPE library collection: KMS28BM_JCRB cell viability assay (AID 1919874); conditions: CellTiter-Glo ATP, 48 h; series mostly up to 45.8 µM; also: nearly all actives have a fitted effect of over 35% in size
# Procedure, shortened: as §1
# Potency is read from the fitted curve at half-maximal effect.
Compound,Potency [1],Potency [2],Potency [3],Potency [4],Potency [5],Potency [6],Potency [7],Potency [8],Potency [9],Potency [10]
COc1ccc(-c2cc3nccn3c(Nc3ncccc3C(N)=O)n2)cc1OC,1.18 µM (active),1.05 µM (active),0.935 µM (active),1.18 µM (active),0.59 µM (active),0.264 µM (active),inactive,8.33 µM (active),4.69 µM (active),6.62 µM (active)
CNC1CCC(N(Cc2cccc(-c3ccncc3)c2)C(=O)c2sc3ccccc3c2Cl)CC1 (centres undefined),8.33 µM (active),9.35 µM (active),8.33 µM (active),10.5 µM (active),10.5 µM (active),8.33 µM (active),26.4 µM (active),,8.33 µM (active),18.7 µM (active)
CCCCCOC(=O)Nc1nc(=O)n([C@@H]2O[C@H](C)[C@@H](O)C2O)cc1F (some centres undefined),3.32 µM (active),18.7 µM (active),2.64 µM (active),inactive,inactive,inactive,inactive,inactive,,
Nc1ncnc2c1c(-c1cccc(OCc3ccccc3)c1)cn2C1CC(CN2CCC2)C1 (centres undefined),14.8 µM (active),23.5 µM (active),1.66 µM (active),0.166 µM (active),6.62 µM (active),26.4 µM (active),5.26 µM (active),,2.96 µM (active),2.96 µM (active)
CN1CC(=O)NC1=NC(=O)Nc1cccc(Cl)c1,23.5 µM (active),29.6 µM (active),inactive,,20.9 µM (active),23.5 µM (active),14.8 µM (active),inactive,,
CC1=C(CC(=O)O)c2cc(F)ccc2C1=Cc1ccc(S(C)=O)cc1 (centres undefined),1.05 µM (active),0.935 µM (active),7.43 µM (active),18.7 µM (active),20.9 µM (active),,inactive,inactive,3.72 µM (active),9.35 µM (active)
NC[C@H]1O[C@H](O[C@@H]2[C@@H](O)[C@@H](O[C@H]3O[C@H](CO)[C@@H](O)[C@H](N)[C@@H]3O)[C@H](N)C[C@@H]2N)[C@H](O)[C@@H](O)[C@H]1O,inactive,inactive,16.6 µM (active),,inactive,inactive,inactive,inactive,inactive,inactive
CC(C)(C)c1nc(-c2cccc(NS(=O)(=O)c3c(F)cccc3F)c2F)c(-c2ccnc(N)n2)s1,2.96 µM (active),10.5 µM (active),2.96 µM (active),inactive,5.9 µM (active),,13.2 µM (active),3.32 µM (active),,inactive
C[C@@H](N)c1ccc(C(=O)Nc2ccnc3[nH]ccc23)cc1,20.9 µM (active),20.9 µM (active),26.4 µM (active),16.6 µM (active),26.4 µM (active),16.6 µM (active),,inactive,,23.5 µM (active)
C[C@@]1(C(=O)Nc2ccc(F)nc2)CCCN1c1nc(Nc2cc(C3CC3)[nH]n2)c2cccn2n1,0.0332 µM (active),0.0743 µM (active),0.0372 µM (active),0.0118 µM (active),11.8 µM (active),,,7.43 µM (active),0.0296 µM (active),
c1cc(OCCN2CCCCC2)cc(-c2n[nH]c3ccc(-c4ncn[nH]4)cc23)c1,5.26 µM (active),8.33 µM (active),11.8 µM (active),,10.5 µM (active),16.6 µM (active),,,,
CN(C)CCOc1ccc(-c2nc(-c3ccc4c(c3)CCC4=NO)c(-c3ccncc3)[nH]2)cc1,16.6 µM (active),18.7 µM (active),18.7 µM (active),,16.6 µM (active),10.5 µM (active),20.9 µM (active),16.6 µM (active),11.8 µM (active),9.35 µM (active)
Cc1nn(Cc2ccccc2Cl)c(C)c1CN(C)CC(O)COc1ccc(Cl)cc1 (centres undefined),20.9 µM (active),20.9 µM (active),20.9 µM (active),20.9 µM (active),,18.7 µM (active),20.9 µM (active),inactive,23.5 µM (active),33.2 µM (active)
CCC(=O)NCC[C@@H]1CCc2ccc3c(c21)CCO3,inactive,inactive,inactive,inactive,inactive,,inactive,,,inactive
OC1CCC(Nc2ncc3nc(Nc4c(F)cc(F)cc4F)n([C@@H]4CCOC4)c3n2)CC1 (some centres undefined),9.35 µM (active),13.2 µM (active),11.8 µM (active),inactive,,18.7 µM (active),inactive,,,inactive
CNC(=O)c1cc(Oc2ccc(NC(=O)Nc3ccc(Cl)c(C(F)(F)F)c3)c(F)c2)ccn1,0.935 µM (active),2.64 µM (active),2.96 µM (active),3.72 µM (active),3.32 µM (active),,,18.7 µM (active),,
CN1CCC[C@H]1CCO[C@](C)(c1ccccc1)c1ccc(Cl)cc1,18.7 µM (active),18.7 µM (active),18.7 µM (active),14.8 µM (active),,,,inactive,,

Compound,Potency [1],Potency [2],Potency [3],Potency [4],Potency [5],Potency [6],Potency [7],Potency [8],Potency [9],Potency [10]
COC1CCC(C(=O)c2ccc3nc4c(cc3c2)CCCO4)CC1 (centres undefined),16.6 µM (active),14.8 µM (active),13.2 µM (active),,18.7 µM (active),16.6 µM (active),20.9 µM (active),23.5 µM (active),20.9 µM (active),
Oc1cc(O)cc(C=Cc2ccc(O)c(O)c2)c1,5.26 µM (active),8.33 µM (active),10.5 µM (active),,4.18 µM (active),10.5 µM (active),,,,
O=C(c1ccc(F)c(F)c1Nc1ccc(I)cc1F)N1CC(O)([C@H]2CCCCN2)C1,18.7 µM (active),16.6 µM (active),9.35 µM (active),,7.43 µM (active),16.6 µM (active),20.9 µM (active),13.2 µM (active),18.7 µM (active),20.9 µM (active)
Cc1nc(NC(=O)N2CCC[C@@H]2C(N)=O)sc1-c1csc(C(C)(C)C)n1,4.69 µM (active),3.32 µM (active),0.264 µM (active),,5.9 µM (active),4.69 µM (active),,,,
CC(C)(F)C[C@H](N[C@@H](c1ccc(-c2ccc(S(C)(=O)=O)cc2)cc1)C(F)(F)F)C(=O)NC1(C#N)CC1,inactive,inactive,inactive,,6.62 µM (active),inactive,20.9 µM (active),inactive,inactive,inactive
Cc1ccccc1-n1c(Cn2nc(-c3cccc(O)c3)c3c(N)ncnc32)nc2cccc(C)c2c1=O,0.935 µM (active),2.09 µM (active),1.05 µM (active),4.18 µM (active),2.35 µM (active),5.9 µM (active),,8.33 µM (active),6.62 µM (active),7.43 µM (active)
O=C(c1ccc(C=Cc2n[nH]c3ccccc23)cc1)N1CCNCC1,14.8 µM (active),0.833 µM (active),3.72 µM (active),0.332 µM (active),5.9 µM (active),16.6 µM (active),,10.5 µM (active),1.05 µM (active),
CCC(=C(c1ccc(O)cc1)c1ccc(OCCNC)cc1)c1ccccc1,6.62 µM (active),11.8 µM (active),13.2 µM (active),9.35 µM (active),,23.5 µM (active),,,8.33 µM (active),23.5 µM (active)
CC(=O)N1CCN(c2ccc(OCc3nn(C)c(C)c3-c3cccc4c(CCCOc5cc(C)c(Cl)c(C)c5)c(C(=O)O)n(Cc5cccnc5)c34)cc2)CC1,5.9 µM (active),5.9 µM (active),10.5 µM (active),7.43 µM (active),,16.6 µM (active),inactive,inactive,20.9 µM (active),9.35 µM (active)
CN[C@@H]1[C@@H](O)[C@@H](O[C@@H]2[C@@H](O)[C@H](O[C@H]3O[C@H](CN)[C@@H](O)[C@H](O)[C@@H]3O)[C@@H](N)C[C@@H]2NC(=O)[C@@H](O)CN)OC[C@]1(C)O,inactive,inactive,inactive,,inactive,inactive,inactive,inactive,,
CCc1cccc(CC)c1NC(=O)N1Cc2[nH]nc(NC(=O)c3ccc(N4CCN(C)CC4)cc3)c2C1,8.33 µM (active),0.935 µM (active),5.9 µM (active),0.743 µM (active),20.9 µM (active),,,,1.05 µM (active),1.18 µM (active)
N#CC(c1ccnc(NCCc2cccnc2)n1)c1nc2ccccc2s1 (centres undefined),5.9 µM (active),10.5 µM (active),10.5 µM (active),16.6 µM (active),5.26 µM (active),5.9 µM (active),,26.4 µM (active),11.8 µM (active),
COc1cc(Cl)cn2c(-c3cccc(NC4CNC4)n3)cnc12,2.96 µM (active),11.8 µM (active),14.8 µM (active),20.9 µM (active),,14.8 µM (active),,inactive,,
CC(C)CNc1ccnc(NCc2csc(-c3ccccc3)n2)n1,16.6 µM (active),16.6 µM (active),5.26 µM (active),10.5 µM (active),18.7 µM (active),14.8 µM (active),,,13.2 µM (active),
NC(=O)c1ccc(N(C(N)=O)c2c(F)cccc2F)nc1-c1ccc(F)cc1F,1.48 µM (active),2.96 µM (active),16.6 µM (active),9.35 µM (active),16.6 µM (active),,inactive,inactive,,inactive
CCC(C)SSc1ncc[nH]1 (centres undefined),7.43 µM (active),5.26 µM (active),13.2 µM (active),8.33 µM (active),3.72 µM (active),7.43 µM (active),,5.9 µM (active),,9.35 µM (active)
CCNC(=O)c1noc(-c2cc(C(C)C)c(O)cc2O)c1-c1ccc(CN2CCOCC2)cc1,0.132 µM (active),0.0743 µM (active),0.0372 µM (active),0.0833 µM (active),0.105 µM (active),0.0526 µM (active),,,0.0235 µM (active),
